# The whole screen tested about 16,000 compounds, of which about 4,000 (25%) were called active. About 26% were inconclusive and are not listed. A selection follows. Values without a mark were called inactive. Calls follow the shape of the dose curve; as a rule, active = well fitted curve in the direction sought with a large enough effect; inconclusive = small, poorly fitted or top-dose-only effect, or effect the other way; inactive = no such curve, though single readings can be large or run the other way.
# Biological target: Cytochrome P450 2C9 (Homo sapiens) (UniProt P11712)
# Sequence (P11712 whole entry, looked up): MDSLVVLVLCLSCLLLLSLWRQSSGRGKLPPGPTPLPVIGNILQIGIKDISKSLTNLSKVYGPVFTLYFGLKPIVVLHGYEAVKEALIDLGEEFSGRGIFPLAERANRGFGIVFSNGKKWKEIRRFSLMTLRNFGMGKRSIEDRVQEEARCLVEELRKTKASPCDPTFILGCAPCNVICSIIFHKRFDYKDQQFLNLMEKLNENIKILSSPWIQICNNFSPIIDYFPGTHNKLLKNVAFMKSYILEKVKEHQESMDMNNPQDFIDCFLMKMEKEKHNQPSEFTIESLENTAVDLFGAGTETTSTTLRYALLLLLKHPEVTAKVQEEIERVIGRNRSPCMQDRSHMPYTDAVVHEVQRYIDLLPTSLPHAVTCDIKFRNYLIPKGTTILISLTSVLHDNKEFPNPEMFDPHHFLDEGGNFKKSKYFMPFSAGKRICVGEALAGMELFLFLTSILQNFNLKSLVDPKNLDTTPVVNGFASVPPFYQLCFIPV
# Assay: Cytochrome panel assay with activity outcomes
# Settings: recombinant CYP, pro-luciferin dealkylation, luminescence, p450-cyp2c9; series mostly up to 57.1 µM; activity, negative = inhibition: at the top concentration
# % is scaled to controls: 0 for no effect and ±100 for the full control effect.
Compound,AC50,"activity, negative = inhibition"
COC(=O)Cn1nc(-c2ccccc2)n(-c2ccccc2)c1=S,,-24.6%
CC1(C)CC(=O)C(C(c2cccc(O)c2O)C2C(=O)CC(C)(C)CC2=O)C(=O)C1,,3.72% [at 11.4 µM]
O=c1oc2cc(N=Cc3ccc4c(c3)OCO4)ccc2c2ccccc12,,-21.1% [at 11.4 µM]
CCN=C(Nc1ccc(Cl)cc1)c1cccnc1,,-9.1%
O=C(c1cnccn1)N1CCC2(CC1)CCN(C(c1ccccc1)c1ccccc1)CC2,,4.12%
CS(=O)(=O)N1CCC2(CC1)CN(C(=O)Nc1cccc(C#N)c1)C2,,-4.82%
C/C(=N\Nc1ccc([N+](=O)[O-])cc1)c1cccc(N)c1,5.62 µM (active),
Cc1cccc(Oc2ncc(-c3ccc(Cl)cc3)cn2)c1C,,-23%
COc1ccc([C@@H](C)c2cc3c(cc2O)OCO3)cc1,1.58 µM (active),
O=C(Nc1ccccc1)N1CCCC2(CCN(C(=O)c3cnccn3)CC2)C1,,-14.6%
COc1ccc(CNn2c(C)nc3ccccc3c2=O)cc1,5.62 µM (active),
O=C(NCC1CCCO1)c1ccc2c(=O)n(Cc3ccco3)c(SCC(=O)N3CCCC3)nc2c1 (stereo unspecified),2.24 µM (active),
COc1ccc(-n2ccnc2SCC(=O)Nc2ccc(OC)cc2OC)cc1,4.47 µM (active),
CCOC(=O)C(CC)(CC)C(=O)/C=C/c1ccc(Br)cc1,5.01 µM (active),
CC1=NCC[N@@+]1(CCc1ccccc1)Cc1ccccc1,,-1.38% [at 11.4 µM]
COC(=O)c1sccc1NC(=O)c1cc(-c2ccc(C)cc2C)nc2ccccc12,2.24 µM (active),

Compound,AC50,"activity, negative = inhibition"
CN(C)C(=O)c1cn(N(C)c2ncc(C(F)(F)F)cc2Cl)c(=O)c2ccccc12,2.82 µM (active),
C=C[C@@]1(C)CC(=O)[C@@]2(O)[C@@]3(C)[C@H](O)CCC(C)(C)[C@@H]3[C@H](O)[C@H](OC(C)=O)[C@]2(C)O1,,-5.47%
CN(C)C(=O)CCc1nc(-c2ccc(C(C)(C)C)cc2)no1,,-13.8%
CCN1C(=O)[C@H]2[C@H]3[C@H](O)[C@H](O)C/C(=N/O[C@@H]4O[C@@H](COC(C)=O)[C@@H](OC(C)=O)[C@@H](OC(C)=O)[C@H]4OC(C)=O)[C@H]3CC[C@@H]2C1=O,,23.1% [at 11.4 µM]
COC(=O)N1CCC2(CC1)CN(c1ccccn1)C2,,0.409%
CC(C)(O)C#Cc1ccc(C(=O)NCc2cccs2)s1,25.1 µM (active),
COc1ccccc1-c1nccc(NC2CCNCC2)n1,,3.9% [at 2.29 µM]
CCCCNc1nc(-c2ccccc2)c(C(=O)OCC)cc1C#N,3.16 µM (active),
Cc1ccc(C2=C(Cl)C(=O)C(c3ccc(C)cc3)=C(Cl)C2=O)cc1,1.58 µM (active),
Cc1cccc(C(=O)NNC(=O)C2CCCO2)c1 (stereo unspecified),,-2.49%
CC(C)=CCC/C(C)=C/CO/N=C1/C[C@@H](O)[C@@H](O)[C@@H]2[C@H]3C(=O)N(c4ccc(F)cc4F)C(=O)[C@@H]3CC[C@H]12,,18.9% [at 11.4 µM]
COc1ccc(COC(=O)N/N=C2/C[C@@H](O)[C@@H](O)[C@@H]3[C@H]4C(=O)N(c5ccc(F)cc5F)C(=O)[C@@H]4CC[C@@H]23)cc1,,-15.8% [at 11.4 µM]
O=c1ccc2cc(O)c(O)cc2o1,,-3.88% [at 25.6 µM]
O=C(c1cc(C(F)(F)F)cc(C(F)(F)F)c1)N1CCC2(CC1)CN(c1ccncc1)C2,3.98 µM (active),
Cn1cc(C(=O)N/N=C/C(Br)=C\c2ccccc2)ccc1=O,,-26%

# Source: PubChem BioAssay AID1851 (National Center for Advancing Translational Sciences (NCATS), 2009)
